This note sets out measurements from ChEMBL document CHEMBL4513141, “CO-ADD screening of NIH (USA) - Clinical Collection” (2021).

One assay relates to Klebsiella pneumoniae. The following applies: Concentration 20 uM; ASSAY_TEST Inhibition of Bacterial Growth; detection method Absorption (OD600); MEDIA CAMHB; plate type 384well; NBS; CORNING #3640; time 18 hr.
In another assay the test system is Candida albicans. The following applies: 20 µM.
The next assay relates to Cryptococcus neoformans. The following applies: Concentration 20 uM; ASSAY_TEST Inhibition of Fungal Growth; detection method Resazurin; Absorption (OD600-OD570); plate type 384well; NBS; CORNING #3640.

Results with a measured potency or affinity are listed apart.

As for `CC(=O)OCC(=O)[C@@]1(O)CC[C@H]2[C@@H]3CCC4=CC(=O)CC[C@]4(C)[C@H]3[C@@H](O)C[C@@]21C` [HYDROCORTISONE ACETATE], the Inhibition – broadly, the change of the read-out against control, counted positive when it falls – with Klebsiella pneumoniae is 10.46%; in the assay on Candida albicans it was 1.02%; with Cryptococcus neoformans, -7.62%.
As for `Cl.O.O=C1N(c2ccccc2)c2ccccc2C1(Cc1ccncc1)Cc1ccncc1`, the Inhibition was 9.02% in the assay with Klebsiella pneumoniae, 3.32% in the assay with Candida albicans and -6.67% with Cryptococcus neoformans.
Regarding `CCCc1nc(C(C)(C)O)c(C(=O)OCc2oc(=O)oc2C)n1Cc1ccc(-c2ccccc2-c2nnn[nH]2)cc1` [OLMESARTAN MEDOXOMIL], the Inhibition with Klebsiella pneumoniae was 5.33%; in the assay on Candida albicans, 4.08%; with Cryptococcus neoformans, -0.73%.
For `C=C1/C(=C\C=C2/CCC[C@]3(C)[C@@H]([C@H](C)CCCC(C)(C)O)CC[C@@H]23)C[C@@H](O)C[C@@H]1O` [CALCITRIOL] the same measures were 21.35%, 2.06% and -8.66%.
For `Nc1nc(N)c2nc(-c3ccccc3)c(N)nc2n1` the same measures were -1.05%, 4.35% and 1.8%.
On to `CC(C)NCC(O)c1cc(O)cc(O)c1` (configuration not stated) [METAPROTERENOL], for which the Inhibition in the assay on Klebsiella pneumoniae is 7.02%; with Candida albicans, 1.29%; in the assay with Cryptococcus neoformans it was 0.32%.
For `Cc1[nH]c(=O)c(C#N)cc1-c1ccncc1` [MILRINONE], the Inhibition is 13.45% in the assay on Klebsiella pneumoniae, 3.54% with Candida albicans and -6.55% with Cryptococcus neoformans.
Take `CC(COc1ccccc1)NC(C)C(O)c1ccc(O)cc1.Cl` (configuration not stated) [ISOXSUPRINE HYDROCHLORIDE]: the Inhibition in the assay on Klebsiella pneumoniae was 7.34%; with Candida albicans it was 3.25%; with Cryptococcus neoformans, -2.3%.
For `COC(=O)C1=C(C)NC(C)=C(C(=O)O[C@@H]2CCCN(Cc3ccccc3)C2)[C@@H]1c1cccc([N+](=O)[O-])c1.Cl`, in that order: -2.17%, 3.91% and -18.39%.
